In publication PMC11062922 (Nature Chemical Biology, 2023):
Read-outs that look alike come from different tables or passages of the source.

Tested on: STK4
Conditions: read-out: apparent Kd, n = 1

Question: Lestaurtinib was tested. Which potency estimated from few doses (compound concentrations:100 nM and 1000 nM (sheet 'Lestaurtinib' of Supplementary Table 1),run:Lestaurtinib_02364_R3,Plate:MR002) did it give?
Answer: 43.2 nM

Question: What about the potency estimated from few doses (compound concentrations:100 nM and 1000 nM (sheet 'Lestaurtinib' of Supplementary Table 1),run:Lestaurtinib_02367_R1,Plate:MR003) of the same substance?
Answer: 35.7 nM

Question: What about the potency estimated from few doses (compound concentrations:100 nM and 1000 nM (sheet 'Lestaurtinib' of Supplementary Table 1),run:Lestaurtinib_02367_R2,Plate:MR003) of the same substance?
Answer: 35 nM

Question: What about the potency estimated from few doses (compound concentrations:100 nM and 1000 nM (sheet 'Lestaurtinib' of Supplementary Table 1),run:Lestaurtinib_02367_R3,Plate:MR003) of the same substance?
Answer: 39.1 nM

Question: What about the potency estimated from few doses (compound concentrations:100 nM and 1000 nM (sheet 'Lestaurtinib' of Supplementary Table 1),run:Lestaurtinib_02381_R1,Plate:MR004) of the same substance?
Answer: 35.8 nM

Question: What about the potency estimated from few doses (compound concentrations:100 nM and 1000 nM (sheet 'Lestaurtinib' of Supplementary Table 1),run:Lestaurtinib_02381_R2,Plate:MR004) of the same substance?
Answer: 36.2 nM

Question: And the potency estimated from few doses (compound concentrations:100 nM and 1000 nM (sheet 'Lestaurtinib' of Supplementary Table 1),run:Lestaurtinib_02407_R3,Plate:MR005)?
Answer: 33 nM

Question: What about the potency estimated from few doses (compound concentrations:100 nM and 1000 nM (sheet 'Lestaurtinib' of Supplementary Table 1),run:Lestaurtinib_02422_R1,Plate:MR006) of the same substance?
Answer: 44.8 nM

Question: And the potency estimated from few doses (compound concentrations:100 nM and 1000 nM (sheet 'Lestaurtinib' of Supplementary Table 1),run:Lestaurtinib_02422_R2,Plate:MR006)?
Answer: 50.1 nM

Question: And the potency estimated from few doses (compound concentrations:100 nM and 1000 nM (sheet 'Lestaurtinib' of Supplementary Table 1),run:Lestaurtinib_02422_R3,Plate:MR006)?
Answer: 45.3 nM

Question: What about the potency estimated from few doses (compound concentrations:100 nM and 1000 nM (sheet 'Lestaurtinib' of Supplementary Table 1),run:Lestaurtinib_02437_R1,Plate:MR007) of the same substance?
Answer: 42 nM

Question: And the potency estimated from few doses (compound concentrations:100 nM and 1000 nM (sheet 'Lestaurtinib' of Supplementary Table 1),run:Lestaurtinib_02437_R2,Plate:MR007)?
Answer: 41.6 nM

Question: What about the potency estimated from few doses (compound concentrations:100 nM and 1000 nM (sheet 'Lestaurtinib' of Supplementary Table 1),run:Lestaurtinib_02437_R3,Plate:MR007) of the same substance?
Answer: 4.01 nM

Question: What about the potency estimated from few doses (compound concentrations:100 nM and 1000 nM (sheet 'Lestaurtinib' of Supplementary Table 1),run:Lestaurtinib_02438_R1,Plate:MR008) of the same substance?
Answer: 36.6 nM

Question: What about the potency estimated from few doses (compound concentrations:100 nM and 1000 nM (sheet 'Lestaurtinib' of Supplementary Table 1),run:Lestaurtinib_02438_R3,Plate:MR008) of the same substance?
Answer: 38.2 nM

Question: What about the potency estimated from few doses (compound concentrations:100 nM and 1000 nM (sheet 'Lestaurtinib' of Supplementary Table 1),run:Lestaurtinib_02443_R1,Plate:MR009) of the same substance?
Answer: 38.6 nM

Question: What about the potency estimated from few doses (compound concentrations:100 nM and 1000 nM (sheet 'Lestaurtinib' of Supplementary Table 1),run:Lestaurtinib_02443_R3,Plate:MR009) of the same substance?
Answer: 36.6 nM

Question: What about the potency estimated from few doses (compound concentrations:100 nM and 1000 nM (sheet 'Lestaurtinib' of Supplementary Table 1),run:Lestaurtinib_02473_R2,Plate:MR010) of the same substance?
Answer: 44.6 nM

Question: What about the potency estimated from few doses (compound concentrations:100 nM and 1000 nM (sheet 'Lestaurtinib' of Supplementary Table 1),run:Lestaurtinib_02473_R3,Plate:MR010) of the same substance?
Answer: 37.7 nM

Question: What about the potency estimated from few doses (compound concentrations:100 nM and 1000 nM (sheet 'Lestaurtinib' of Supplementary Table 1),run:Lestaurtinib_02482_R1,Plate:MR011) of the same substance?
Answer: 34.5 nM

Question: What about the potency estimated from few doses (compound concentrations:100 nM and 1000 nM (sheet 'Lestaurtinib' of Supplementary Table 1),run:Lestaurtinib_02482_R2,Plate:MR011) of the same substance?
Answer: 42.5 nM

Question: What about the potency estimated from few doses (compound concentrations:100 nM and 1000 nM (sheet 'Lestaurtinib' of Supplementary Table 1),run:Lestaurtinib_02482_R3,Plate:MR011) of the same substance?
Answer: 38.1 nM

Question: What about the potency estimated from few doses (compound concentrations:100 nM and 1000 nM (sheet 'Lestaurtinib' of Supplementary Table 1),run:Lestaurtinib_02487_R1,Plate:MR012) of the same substance?
Answer: 33 nM

Question: What about the potency estimated from few doses (compound concentrations:100 nM and 1000 nM (sheet 'Lestaurtinib' of Supplementary Table 1),run:Lestaurtinib_02487_R3,Plate:MR012) of the same substance?
Answer: 48 nM

Question: And the potency estimated from few doses (compound concentrations:100 nM and 1000 nM (sheet 'Lestaurtinib' of Supplementary Table 1),run:Lestaurtinib_02496_R1,Plate:MR013)?
Answer: 39.4 nM

Question: What about the potency estimated from few doses (compound concentrations:100 nM and 1000 nM (sheet 'Lestaurtinib' of Supplementary Table 1),run:Lestaurtinib_02496_R3,Plate:MR013) of the same substance?
Answer: 36.6 nM

Question: What about the potency estimated from few doses (compound concentrations:100 nM and 1000 nM (sheet 'Lestaurtinib' of Supplementary Table 1),run:Lestaurtinib_02566_R2,Plate:MR014) of the same substance?
Answer: 53.6 nM

Question: And the potency estimated from few doses (compound concentrations:100 nM and 1000 nM (sheet 'Lestaurtinib' of Supplementary Table 1),run:Lestaurtinib_02566_R3,Plate:MR014)?
Answer: 36.8 nM

Question: And the potency estimated from few doses (compound concentrations:100 nM and 1000 nM (sheet 'Lestaurtinib' of Supplementary Table 1),run:Lestaurtinib_02572_R2,Plate:MR015)?
Answer: 38.4 nM

Question: And the potency estimated from few doses (compound concentrations:100 nM and 1000 nM (sheet 'Lestaurtinib' of Supplementary Table 1),run:Lestaurtinib_02572_R3,Plate:MR015)?
Answer: 51.5 nM

Question: And the potency estimated from few doses (compound concentrations:100 nM and 1000 nM (sheet 'Lestaurtinib' of Supplementary Table 1),run:Lestaurtinib_02577_R3,Plate:MR016)?
Answer: 26.1 nM

Question: What about the potency estimated from few doses (compound concentrations:100 nM and 1000 nM (sheet 'Lestaurtinib' of Supplementary Table 1),run:Lestaurtinib_02584_R1,Plate:MR017) of the same substance?
Answer: 32.3 nM

Question: And the potency estimated from few doses (compound concentrations:100 nM and 1000 nM (sheet 'Lestaurtinib' of Supplementary Table 1),run:Lestaurtinib_02584_R2,Plate:MR017)?
Answer: 37.7 nM

Question: And the potency estimated from few doses (compound concentrations:100 nM and 1000 nM (sheet 'Lestaurtinib' of Supplementary Table 1),run:Lestaurtinib_02584_R3,Plate:MR017)?
Answer: 39.7 nM

Question: And the potency estimated from few doses (compound concentrations:100 nM and 1000 nM (sheet 'Lestaurtinib' of Supplementary Table 1),run:Lestaurtinib_02601_R1,Plate:MR018)?
Answer: 47.3 nM

Question: And the potency estimated from few doses (compound concentrations:100 nM and 1000 nM (sheet 'Lestaurtinib' of Supplementary Table 1),run:Lestaurtinib_02601_R2,Plate:MR018)?
Answer: 41.1 nM

Question: And the potency estimated from few doses (compound concentrations:100 nM and 1000 nM (sheet 'Lestaurtinib' of Supplementary Table 1),run:Lestaurtinib_02601_R3,Plate:MR018)?
Answer: 51.2 nM

Question: And the potency estimated from few doses (compound concentrations:100 nM and 1000 nM (sheet 'Lestaurtinib' of Supplementary Table 1),run:Lestaurtinib_02606_R1,Plate:MR019)?
Answer: 38.6 nM

Question: And the potency estimated from few doses (compound concentrations:100 nM and 1000 nM (sheet 'Lestaurtinib' of Supplementary Table 1),run:Lestaurtinib_02606_R2,Plate:MR019)?
Answer: 55.6 nM

Question: And the potency estimated from few doses (compound concentrations:100 nM and 1000 nM (sheet 'Lestaurtinib' of Supplementary Table 1),run:Lestaurtinib_02624_R1,Plate:MR020)?
Answer: 48.3 nM

Question: And the potency estimated from few doses (compound concentrations:100 nM and 1000 nM (sheet 'Lestaurtinib' of Supplementary Table 1),run:Lestaurtinib_02724_R1,Plate:MR021)?
Answer: 52.4 nM

Question: And the potency estimated from few doses (compound concentrations:100 nM and 1000 nM (sheet 'Lestaurtinib' of Supplementary Table 1),run:Lestaurtinib_02724_R2,Plate:MR021)?
Answer: 41.4 nM

Question: And the potency estimated from few doses (compound concentrations:100 nM and 1000 nM (sheet 'Lestaurtinib' of Supplementary Table 1),run:Lestaurtinib_02724_R3,Plate:MR021)?
Answer: 39.8 nM

Question: What about the potency estimated from few doses (compound concentrations:100 nM and 1000 nM (sheet 'Lestaurtinib' of Supplementary Table 1),run:Lestaurtinib_02741_R2,Plate:MR023) of the same substance?
Answer: 36.2 nM

Question: What about the potency estimated from few doses (compound concentrations:100 nM and 1000 nM (sheet 'Lestaurtinib' of Supplementary Table 1),run:Lestaurtinib_02748_R2,Plate:MR024) of the same substance?
Answer: 31.7 nM

Question: And the potency estimated from few doses (compound concentrations:100 nM and 1000 nM (sheet 'Lestaurtinib' of Supplementary Table 1),run:Lestaurtinib_02748_R3,Plate:MR024)?
Answer: 40.9 nM

Question: What about the potency estimated from few doses (compound concentrations:100 nM and 1000 nM (sheet 'Lestaurtinib' of Supplementary Table 1),run:Lestaurtinib_02752_R1,Plate:MR025) of the same substance?
Answer: 51.5 nM
